About 83,000 compounds went through this panel and 20% of them were active in at least one assay; those are over-represented in the sample as a whole.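 Cell lines were cultured in 96-well plates, exposed to a single compound concentration, and assessed for percent growth 48 hours later.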 A number with no mark means an inactive call. Calls of active or inactive are those of the source. The calls were made as follows: active = growth percent below 10; inactive = the rest.

The values below come from PubChem BioAssay (NCI).

The test system of the assay is HL-60(TB) leukemia. Briefly: NCI-60 one-dose screen, 48 h (100 = growth as untreated, 0 = no growth, -100 = all killed). The settings on record: 10 µM unless noted.
For `NC(=S)n1c(=O)n(-c2cccc(C(F)(F)F)c2)c(=O)c2cc(-c3ccc(F)cc3F)ccc21`, the growth was -46.8% (active). For the compound `Oc1ccccc1-c1nnc(SCc2ccc(O)c3ncccc23)n1-c1ccccc1`, the growth is 4.52% (active).

For `CCn1c2ccc(/C=N/N(C)S(=O)(=O)CCN(C)C)cc2c2cc(/C=N/N(C)S(=O)(=O)CCN(C)C)ccc21`, the growth was 42.5%. Regarding `CCOP(=O)(OCC)OC[C@]12CCC(C)(C)C=C1[C@H]1CC[C@@H]3[C@@]4(C)CC[C@H](OP(=O)(OCC)OCC)C(C)(C)[C@@H]4CC[C@@]3(C)[C@]1(C)CC2`, the growth was -22.1% (active).

For `O=C1/C(=C/C=C/c2ccco2)SC(=S)N1Cc1ccccc1`, the growth is 96.9%.

As for `C#CCOc1cccc(-c2nc(N)nc(Nc3ccccc3SSc3ccccc3Nc3nc(N)nc(-c4cccc(OCC#C)c4)n3)n2)c1`, the growth was 23.7%. Consider `N#Cc1c(Nc2ccccc2)nn2c(-c3ccc([N+](=O)[O-])cc3)ccnc12`, for which the growth was 93.9%. Regarding `Cc1nc(/N=C(N)/N=C(\N)c2cccc(Br)c2)sc1C`, the growth is 12.4%.

Consider `Cc1ccccc1NC(=O)/C=C/c1ccc(OCCOc2ccc3c(C)cc(=O)oc3c2)cc1`, for which the growth was 97.2%. On to `CCOC(=O)c1ccc(NC2=CC(=O)C(C)=C(C)C2=O)cc1`, for which the growth is 53%. Regarding `CC[C@]12CC(C(=O)OC)=C3Nc4ccccc4[C@@]34CCN(C14)[C@@H]1c3cc4c(cc3O[C@@H]1[C@H]2O)NC1=C(C(=O)OC)C[C@@]2(CC)C3N(CC[C@@]143)C[C@H]1O[C@H]12` (stereo not given in full), the growth was -1.14% (active).

For the compound `COc1ccc(CC(C)=C(c2ccc(OCCN3CCCC3)cc2)c2ccc(OCCN3CCCC3)cc2)cc1`, the growth was -64.2% (active).

Turning to `NC(N)=Nc1ccc(Oc2cccc(Nc3ccc(Br)c(C(F)(F)F)c3)c2)cn1`, the growth was -62.9% (active).

For the compound `C=C(C)C(=O)O[C@H]1C[C@@]2(C)OC(=CC2=O)/C(CO)=C\[C@H]2OC(=O)C(=C)[C@H]12`, the growth is -31.2% (active). For `CCOC(=O)c1ccc(N/C=C/C(=O)c2ccccc2)cc1`, the growth was 84.3%. In the case of `Clc1ccc2[nH]cc(-c3cncn3CCc3ccc4c(c3)OCO4)c2c1`, the growth was 52.1%. With `C#C[C@]1(O)CC[C@H]2[C@@H]3CC=C4c5sc(N6CCN(C)CC6)nc5CC[C@]4(C)[C@H]3CC[C@@]21C`, the growth is 6.2% (active). On to `O=C1[C@H]2Cc3c([nH]c4ccccc34)[C@@H](c3ccc(Cl)cc3)N2C(=O)CN1C1CCN(Cc2ccccc2)CC1`, for which the growth was 12.9%. In the case of `N#C/C(=C\c1ccc(N2CCCCC2)cc1)C(=O)Nc1sc2c(c1C#N)CCC2`, the growth was 98.7%. In the case of `COc1ccc2[nH]cc(/C=N/Nc3ccnc4cc(Cl)ccc34)c2c1`, the growth was -56.1% (active). Next, `O=C(/C=C/c1ccc(Cl)c(Cl)c1)Nc1ncc(Cc2ccc(Cl)c(Cl)c2)s1`: 48.2%.

In the case of `O=C(NNc1nc2cc(F)c(F)cc2n2cccc12)c1ccncn1`, the growth is 0.0559% (active). As to `N#Cc1c(-c2cccs2)cc(-c2cnccn2)nc1SCC(=O)Nc1ccc(Br)cc1`, the growth was 107%. Next, `CC1(C)C=Cc2cc(/C(N)=N/C(N)=N/c3nc4ccccc4s3)ccc2O1`: 72.9%. Turning to `C#CCOc1ccc(/C=N\Nc2nc(-c3ccc(C)cc3)cs2)cc1OC`, the growth was 69.5%.
